According to PubChem BioAssay:
Activity calls are given as the source filed them.

Experiments:
Albumin (Bos taurus) = Albumin (Bos taurus) (UniProt P02769); assay: compounds binding labelled BSA control protein – biochemical, small-molecule microarray, Alexa647 label, 635/667 nm fluorescence, artefact control for SMM control protein annotation, profiling panel (AID 1118); conditions: BSA-A647 binding, fluorescence 635 nm, higher = more signal;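 note: score merges 667 nm emission intensity and signal-to-noise per printed compound spot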
[1] = probe aXIP binding to arrayed compounds – biochemical, NeuroSMM set, 635/667 nm fluorescence, primary screen (AID 1119); conditions: small-molecule microarray, higher = more signal, called active from +8 up or from −8 down;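 note: probe is the protein aXip251-270 applied at 1 µg/mL to compound-printed slides; binding of probe to printed compounds measured as 667 nm fluorescence plus signal to noise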
[2] = probe aNOTCH3 binding on compound microarray – biochemical, small-molecule microarray, 635/667 nm fluorescence, primary screen (AID 1120); conditions: higher = more signal;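 note: probe is a biotin-tagged antibody raised against NOTCH3 rather than NOTCH3 protein; score merges spot fluorescence near 667 nm with spot signal to noise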
[3] = probe aNOTCH2 binding on compound microarray – biochemical, small-molecule microarray, 635/667 nm fluorescence, primary screen (AID 1121); conditions: higher = more signal;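 note: score merges feature fluorescence read at 667 nm with its signal to noise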
[4] = target: Carbonic anhydrase 2 (Homo sapiens) (UniProt P00918); assay: compounds binding carbonic anhydrase 2 – biochemical, small-molecule microarray, Alexa647-labelled CAII, profiling panel (AID 1122); conditions: CAII-A647 binding fluorescence, higher = more signal
[5] = COS7 lysate on small-molecule microarray, probe aHis, 635 nm (AID 1123); conditions: COS7 cell lysate, fluorescence, higher = more signal;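 note: z-score combines 667nm fluorescence intensity with signal-to-noise per printed compound spot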
[6] = probe aLAP1 signal on lysate-treated microarray – cell lysate, small-molecule microarray, COS7 lysate, primary screen (AID 1124); conditions: probe aLAP1, fluorescence, higher = more signal;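 note: lysate comes from COS7 cells expressing LAP1 and is applied at 0.3 µg/mL; score merges spot fluorescence near 667 nm with signal-to-noise over triplicate slides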
Sam68 (KHDRBS1) = assay: compounds binding KHDRBS1 protein – biochemical, small-molecule microarray, 635 nm fluorescence, primary screen (AID 1125); conditions: higher = more signal;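 note: score merges 667 nm channel intensity with signal to noise over triplicate slides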
[7] = system: Chordin-like protein 2 (CHRDL2); assay: compounds binding chordin-like 2 – biochemical, small-molecule microarray, 635 nm fluorescence, primary screen (AID 1126); conditions: fluorescence 635 nm, higher = more signal;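 note: printed compound slides probed with Chrdl2 protein at 4 µg/mL for 1 h at 4 C; score merges 667 nm emission intensity with signal to noise over three replicate slides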
[8] = target: Concanavalin-A (Canavalia ensiformis) (UniProt P02866); assay: compounds binding concanavalin A lectin – biochemical, small-molecule microarray, Alexa647 label, 635 nm, artefact control for SMM control protein annotation, primary screen (AID 1127); conditions: ConA-A647 binding fluorescence, higher = more signal;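 note: z combines 667 nm emission intensity with signal-to-noise across three replicate slides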
[9] = compounds binding Alexa647 anti-His antibody – biochemical, small-molecule microarray, 635 nm fluorescence, artefact control for SMM control protein annotation, primary screen (AID 1128); conditions: higher = more signal;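 note: score merges feature fluorescence with signal-to-noise for each printed compound spot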
[10] = system: Human papillomavirus type 1a E7 protein (residues 1-88); assay: HPV1a E7 small-molecule binders, primary screen, biochemical, small-molecule microarray, residues 1-88, 635 nm (AID 1129); conditions: small-molecule microarray binding, fluorescence 635 nm; higher = more signal
[11] = target: Focal adhesion kinase 1 (Homo sapiens) (UniProt Q05397); assay: PTK2 protein binding on printed compound slides – biochemical, small-molecule microarray, 635/667 nm fluorescence, BSA, DTT, primary screen (AID 1130); conditions: 635 nm fluorescence, higher = more signal;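 note: composite of spot emission at 667 nm and signal to noise over triplicate slides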
[12] = system: Fibrinogen (Alexa647-labelled); assay: Alexa647-fibrinogen binding to printed small molecules – biochemical, small-molecule microarray, 635/667 nm fluorescence, artefact control for SMM control-protein annotation, profiling panel (AID 1131); conditions: fibrinogen-A647 binding fluorescence, higher = more signal;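 note: z-score merges 667 nm fluorescence with per-spot signal-to-noise over triplicate slides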
[13] = target: Follistatin (Homo sapiens) (UniProt P19883); assay: FST protein binding to printed compounds – biochemical, small-molecule microarray, 635/667 nm fluorescence, primary screen (AID 1132); conditions: 635 nm fluorescence, higher = more signal
[14] = target: Fibroblast growth factor 2 (Homo sapiens) (UniProt P09038); assay: basic fibroblast growth factor binding to printed compounds – biochemical, small-molecule microarray, 635/667 nm fluorescence, primary screen (AID 1133); conditions: FGF2, fluorescence 635/667, higher = more signal
[15] = JC-1 mitochondrial potential readout, lung cancer cells – cell-based, A549, JC-1 fluorescence, basal, 24 h, 100 nL, profiling panel (AID 1138); conditions: higher = more signal;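 note: A549 lung adenocarcinoma cells under basal conditions with no added stimulus; test concentration not given here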
Lefty1 = Lefty1 protein binding to printed compounds – biochemical, small-molecule microarray, 635/667 nm fluorescence, primary screen (AID 1139); conditions: fluorescence 635/667, higher = more signal
[16] = system: wheat germ agglutinin (Triticum aestivum), Alexa647-labelled; assay: Alexa647-WGA lectin binding to printed small molecules – biochemical, small-molecule microarray, 635/667 nm fluorescence, artefact control for SMM control-protein annotation, profiling panel (AID 1140); conditions: WGA-A647 binding, 635 nm fluorescence, higher = more signal;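 note: score merges 667 nm feature emission with signal to noise over triplicate slides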
[17] = target: Luciferin 4-monooxygenase (Photinus pyralis) (UniProt P08659); assay: inhibition of purified Photinus pyralis luciferase – biochemical, luminescence, purified enzyme, 2006 set, primary screen (AID 1141); conditions: purified firefly luciferase, SteadyGlo luminescence, 30 min; higher = more signal, called active from +8 up or from −8 down;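 note: cell-free assay with purified firefly luciferase at 100 ng per well in PBS; test concentration not given here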
Sequence of Luciferin 4-monooxygenase (Photinus pyralis) (P08659 whole entry, looked up): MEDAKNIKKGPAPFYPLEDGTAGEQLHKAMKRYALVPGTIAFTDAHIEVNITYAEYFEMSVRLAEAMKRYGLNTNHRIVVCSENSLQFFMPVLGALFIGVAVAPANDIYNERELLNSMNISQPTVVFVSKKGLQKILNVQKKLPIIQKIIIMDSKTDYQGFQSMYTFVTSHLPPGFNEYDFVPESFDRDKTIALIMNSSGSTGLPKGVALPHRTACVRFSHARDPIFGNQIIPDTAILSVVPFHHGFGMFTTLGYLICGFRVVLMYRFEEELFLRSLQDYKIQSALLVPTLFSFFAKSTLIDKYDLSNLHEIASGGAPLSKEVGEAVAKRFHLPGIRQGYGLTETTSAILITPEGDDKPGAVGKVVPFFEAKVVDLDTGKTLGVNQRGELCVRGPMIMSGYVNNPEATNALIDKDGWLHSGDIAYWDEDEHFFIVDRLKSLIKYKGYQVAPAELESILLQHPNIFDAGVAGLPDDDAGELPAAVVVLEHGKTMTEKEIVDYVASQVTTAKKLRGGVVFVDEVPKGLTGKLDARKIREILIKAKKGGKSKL

Sequence of Fibroblast growth factor 2 (Homo sapiens) (P09038 whole entry, looked up): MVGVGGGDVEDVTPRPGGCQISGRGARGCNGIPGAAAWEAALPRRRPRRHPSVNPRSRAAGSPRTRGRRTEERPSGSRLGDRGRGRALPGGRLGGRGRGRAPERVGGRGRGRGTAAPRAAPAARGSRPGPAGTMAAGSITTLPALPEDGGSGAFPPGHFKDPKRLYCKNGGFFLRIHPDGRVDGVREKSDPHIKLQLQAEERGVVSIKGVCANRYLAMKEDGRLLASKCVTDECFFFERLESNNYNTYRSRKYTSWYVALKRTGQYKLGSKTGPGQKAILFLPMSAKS
Sequence of Follistatin (Homo sapiens) (P19883 whole entry, looked up): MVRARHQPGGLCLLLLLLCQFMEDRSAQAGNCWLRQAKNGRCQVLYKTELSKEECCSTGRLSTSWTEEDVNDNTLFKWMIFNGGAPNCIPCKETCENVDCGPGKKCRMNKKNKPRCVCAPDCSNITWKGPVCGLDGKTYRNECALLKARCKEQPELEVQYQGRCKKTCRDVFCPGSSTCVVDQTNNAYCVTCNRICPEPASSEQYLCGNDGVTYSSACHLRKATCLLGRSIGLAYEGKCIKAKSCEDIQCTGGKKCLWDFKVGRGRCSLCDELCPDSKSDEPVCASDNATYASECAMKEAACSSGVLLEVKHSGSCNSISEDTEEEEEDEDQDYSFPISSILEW
Sequence of Albumin (Bos taurus) (P02769 whole entry, looked up): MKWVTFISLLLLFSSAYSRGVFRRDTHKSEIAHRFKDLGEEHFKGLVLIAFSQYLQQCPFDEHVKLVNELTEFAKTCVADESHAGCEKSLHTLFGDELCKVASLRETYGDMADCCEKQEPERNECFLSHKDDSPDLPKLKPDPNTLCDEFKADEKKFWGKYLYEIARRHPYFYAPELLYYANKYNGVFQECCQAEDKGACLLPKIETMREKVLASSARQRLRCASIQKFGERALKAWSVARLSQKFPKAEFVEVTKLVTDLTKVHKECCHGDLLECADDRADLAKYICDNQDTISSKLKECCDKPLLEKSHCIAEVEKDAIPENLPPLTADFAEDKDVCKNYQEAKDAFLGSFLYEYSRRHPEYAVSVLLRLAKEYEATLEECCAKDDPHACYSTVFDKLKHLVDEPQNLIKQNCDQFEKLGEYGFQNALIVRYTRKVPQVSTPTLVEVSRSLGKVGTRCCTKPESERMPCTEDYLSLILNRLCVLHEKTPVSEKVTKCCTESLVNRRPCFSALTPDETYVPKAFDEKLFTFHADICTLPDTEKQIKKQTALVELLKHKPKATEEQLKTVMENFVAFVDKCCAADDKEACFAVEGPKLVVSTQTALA
Sequence of Focal adhesion kinase 1 (Homo sapiens) (Q05397 whole entry, looked up): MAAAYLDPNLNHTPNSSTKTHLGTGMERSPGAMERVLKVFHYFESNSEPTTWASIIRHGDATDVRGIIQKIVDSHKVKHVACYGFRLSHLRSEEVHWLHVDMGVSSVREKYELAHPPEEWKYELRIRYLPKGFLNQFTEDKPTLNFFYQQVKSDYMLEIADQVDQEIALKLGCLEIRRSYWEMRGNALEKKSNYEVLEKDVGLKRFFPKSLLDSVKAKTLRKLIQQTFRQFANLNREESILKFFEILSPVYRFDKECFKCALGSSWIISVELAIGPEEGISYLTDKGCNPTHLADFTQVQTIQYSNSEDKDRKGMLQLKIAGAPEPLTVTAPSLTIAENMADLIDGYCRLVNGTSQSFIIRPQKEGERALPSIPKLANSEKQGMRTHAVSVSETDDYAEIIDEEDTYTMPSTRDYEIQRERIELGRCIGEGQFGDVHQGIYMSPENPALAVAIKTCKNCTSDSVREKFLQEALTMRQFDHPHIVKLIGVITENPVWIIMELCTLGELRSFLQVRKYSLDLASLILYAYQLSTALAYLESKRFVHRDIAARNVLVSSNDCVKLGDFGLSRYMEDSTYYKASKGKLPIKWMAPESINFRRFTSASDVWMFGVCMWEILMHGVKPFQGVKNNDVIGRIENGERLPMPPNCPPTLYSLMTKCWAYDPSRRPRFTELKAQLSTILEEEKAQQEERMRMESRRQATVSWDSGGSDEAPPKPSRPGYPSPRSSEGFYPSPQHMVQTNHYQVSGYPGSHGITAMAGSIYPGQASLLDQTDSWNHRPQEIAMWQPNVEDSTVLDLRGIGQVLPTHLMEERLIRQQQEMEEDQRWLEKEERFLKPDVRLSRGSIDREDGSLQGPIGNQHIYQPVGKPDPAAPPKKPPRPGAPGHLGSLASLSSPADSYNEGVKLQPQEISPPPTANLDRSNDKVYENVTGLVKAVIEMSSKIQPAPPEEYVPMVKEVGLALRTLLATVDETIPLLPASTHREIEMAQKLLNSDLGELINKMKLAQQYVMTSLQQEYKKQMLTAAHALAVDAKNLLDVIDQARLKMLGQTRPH
Sequence of Concanavalin-A (Canavalia ensiformis) (P02866 whole entry, looked up): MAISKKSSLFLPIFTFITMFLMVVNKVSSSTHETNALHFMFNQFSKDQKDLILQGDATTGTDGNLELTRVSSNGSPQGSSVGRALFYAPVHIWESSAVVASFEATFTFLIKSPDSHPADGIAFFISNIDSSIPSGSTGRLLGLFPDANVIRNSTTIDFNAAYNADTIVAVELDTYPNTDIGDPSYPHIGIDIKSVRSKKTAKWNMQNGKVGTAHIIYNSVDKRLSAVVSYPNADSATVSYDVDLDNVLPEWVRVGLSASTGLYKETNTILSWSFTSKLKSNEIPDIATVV

Row | Structure (SMILES) | composite z-score (Albumin (Bos taurus)) | composite Z-score [1] | composite z-score [2] | composite z-score [3] | composite z-score [4] | composite z-score [5] | composite z-score [6] | composite z-score (Sam68 (KHDRBS1)) | composite z-score [7] | composite z-score [8] | composite z-score [9] | composite z-score [10] | composite z-score [11] | composite z-score [12] | composite z-score [13] | composite z-score [14] | z-score [15] | composite z-score (Lefty1) | composite z-score [16] | z-score [17]
1 | COC(=O)[C@@]1(Cc2ccc(OC)cc2)[C@H]2c3cc(C(=O)N(C)C)n(Cc4nc5ccccc5[nH]4)c3C[C@H]2CN1C(=O)c1ccccc1 | 0.997 | -0.119 (inactive) | 0.515 | -0.112 | 0.781 | 2.27 | -0.0637 | 1.32 | -0.54 | 1.19 | 1.39 | 1.26 | 1.34 | 0.991 | 0.907 | -0.295 | 1.95 | -0.117 | 1.35 | 2.41 (inactive)
2 | C=CCC(OC(C)=O)[C@@H]1[C@@H](N(Cc2cc3ccccc3o2)C(=O)c2ccc(C)cc2)c2cc(OCCCO)ccc2N1C(=O)Cc1ccc2ccccc2c1 (stereo not given in full) | 0.324 | 0.0991 (inactive) | 0.0311 | -0.0077 | -0.138 | 0.0465 | -0.057 | -0.366 | 0.208 | -1.56 | -0.631 | -0.627 | 0.105 | -0.638 | 0.119 | -0.421 | 1.91 | -0.281 | -0.152 | -1.72 (inactive)
3 | C=CCNC(=O)[C@H]1[C@@H]2C(=O)O[C@@H](c3ccccc3)[C@@H](c3ccccc3)N2[C@@H](c2ccccc2OCCO)[C@]12C(=O)N(C(=O)OCCOC)c1ccc(C#CC3=CCCCC3)cc12 | -0.286 | -0.0127 (inactive) | 0.345 | 0.148 | 0.55 | 1.33 | 1.01 | 1.3 | 0.51 | 0.942 | 0.108 | 1.24 | 0.369 | 0.975 | 1.21 | 0.685 | -0.295 | 0.885 | 0.993 | -1.48 (inactive)
4 | C=CCOC(=O)[C@H]1[C@@H]2C(=O)O[C@@H](c3ccccc3)[C@@H](c3ccccc3)N2[C@@H](c2ccc(OCCOC(=O)[C@H]3C[C@H]4C(=O)N[C@@H](CCCC[N+](C)(C)C)C(=O)N4[C@H]3c3cccc(OCCO)c3)cc2)[C@]12C(=O)Nc1ccc(I)cc12 | -0.0737 | 0.197 (inactive) | -0.208 | -0.161 | 0.108 | 0.365 | 0.072 | 0.489 | 0.578 | 1.13 | 1.21 | 0.915 | 0.293 | 0.82 | 1.34 | 1.7 | -1.45 | 0.761 | 0.19 | -0.678 (inactive)
5 | C[C@]1(C(=O)NCCN2CCOCC2)c2ccccc2C(=O)N(Cc2ccc(OC(F)(F)F)cc2)[C@H]1c1ccc(CO)cc1 | 0.723 | 0.456 (inactive) | -0.154 | -0.0966 | 0.627 | 2.43 | 0.345 | 0.217 | -1.15 | 0.392 | 2.24 | 0.634 | -0.108 | 0.915 | 0.536 | -0.38 | 1.68 | -0.355 | 0.55 | -0.0852 (inactive)
